# Source: PubChem BioAssay (NCI)
# This is part of a sample that, as a whole, favours compounds with a hit. Of some 79,000 tested, about 15% had one in any assay. A number with no mark means an inactive call. Calls of active or inactive are those of the source. Cut-off read from the data, not from the text of the source: active = growth inhibition above about 70%; inactive = the rest.
# What was measured:
# [1] = NCI Yeast Anticancer Drug Screen. Data for the rad50 strain (AID 155);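 note: 0% = growth of vehicle-only cultures of the same strain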; details: S. cerevisiae rad50 strain growth inhibition; at 50.0 µM; stronger effect = higher value
# Procedure, shortened: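 Genetically altered yeast (DNA repair pathway); compound treatment; growth inhibition vs vehicle ctrl.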
# [2] = NCI Yeast Anticancer Drug Screen. Data for the mec2-1 strain (AID 157); details: S. cerevisiae mec2-1 strain, at 50.0 µM, stronger effect = higher value
# Procedure, shortened: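 Test agents were screened against the mec2-1 yeast strain, with defined DNA repair or cell cycle alteration. Growth was scored as inhibition against vehicle-only controls.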
# [3] = NCI Yeast Anticancer Drug Screen. Data for the sgs1 mgt1 strain (AID 161);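 note: 0% = growth of cultures given vehicle only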; details: S. cerevisiae sgs1 mgt1 strain, at 50.0 µM, stronger effect = higher value
# Procedure, shortened: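 Mutant yeast exposed to compound; growth scored against vehicle-only wells.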
# [4] = NCI Yeast Anticancer Drug Screen. Data for the cln2 rad14 strain (AID 165);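 note: 0% = growth equal to vehicle treated cultures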; details: S. cerevisiae cln2 rad14 strain, at 50.0 µM, stronger effect = higher value
# Procedure, shortened: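 Growth of compound-exposed yeast (cln2 rad14 genotype) measured and expressed as inhibition relative to vehicle.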
# [5] = NCI Yeast Anticancer Drug Screen. Data for the bub3 strain (AID 167); details: S. cerevisiae bub3 mutant strain, at 50.0 µM, stronger effect = higher value
# Procedure, shortened: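 Yeast carrying a defined mutation is treated with each compound, and growth is compared with that of vehicle-exposed cells to give inhibition.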
# [6] = NCI Yeast Anticancer Drug Screen. Data for the mlh1 rad18 strain (AID 175); details: S. cerevisiae mlh1 rad18 strain growth inhibition; at 50.0 µM; stronger effect = higher value
# Procedure, shortened: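 In this whole-cell yeast screen, a strain with altered DNA damage repair is challenged with compound, and its growth is measured against matched vehicle-treated controls.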
Compound,growth inhibition [1] [%],growth inhibition [2],growth inhibition [3] [%],growth inhibition [4] [%],growth inhibition [5],growth inhibition [6]
CC(=O)OCc1ccnc2ccc(OC(C)=O)cc12,0.05,15.4%,-6.4,-8.75,-5.2%,2.75%
NC(=O)c1sc(N2CCCC2)nc1N,13.2,23.9%,22.1,0.95,9.8%,9.05%
CC(C)(O)CCC(O)C(C)(O)C1CCC2(O)C3=CC(=O)C4(O)CC(O)C(O)CC4(C)C3CCC12C (stereo unspecified) (tested in a mixture with another compound),-5.3,-17.9%,6.15,-12.2,-17.4%,-47.7%
CCOC(=O)C(C)NCc1ccccc1 (stereo unspecified),2.15,0.1%,-1.4,-39.6,0.95%,-3.25%
Clc1ccc2c(c1)C(Nc1cc3c4ccccc4ccc3c3ccccc13)c1cc(Cl)cc(Cl)c1-2 (stereo unspecified),51.2,-1.25%,22.6,21.1,9.3%,12.2%
O=[N+]([O-])c1ccc(S(=O)(=O)Nc2c([N+](=O)[O-])cc([N+](=O)[O-])c3ccccc23)cc1,36.6,-3.9%,21.4,12.7,2.7%,18.4%
CC(=O)C(CCN(C)C)(c1ccccc1)C1CCCCC1 (stereo unspecified),-12.2,-15.2%,-2.85,-6.65,-10.5%,-3.6%
O=C(O)c1ccncc1,12.2,-9.65%,8.1,46.9,-2.9%,17.9%
O=C(O)C=C1CCCCC1,4.35,-4.2%,20,10.4,11.9%,-1.1%
CC1(C)CC(=O)c2c(N)n[nH]c2C1,-0.35,3.1%,-8.55,-2.2,1.35%,-15%
CNS(=O)(=O)c1ccc(N)cc1,-2.9,-5.6%,2.8,-27.2,3.15%,2.9%
CC1(C)Cc2ccccc2C1=O,16.1,-4.85%,4,-53.6,-1.65%,-2%
CC1(C)N=C(/C(Cl)=[N+](/[O-])C(=O)c2ccc(Cl)cc2)C(C)(C)N1O,-21.1,-26.9%,-24.1,-7.3,-38.6%,-8.4%
O=S1c2ccccc2Sc2ccccc21,2.65,-8.4%,-5.05,1.6,-2%,-2.25%
CCOC(=O)C1Sc2c(c(=O)n(C)c3ccccc23)C1=O (stereo unspecified),34.1,36.6%,34.1,40.7,-8.45%,41.2%
COC1CCC(C(C)(C)C)CC1 (stereo unspecified),2.45,-11.6%,0.15,-3.8,5.85%,-21.7%
CC(C)=CC1C(COCc2cc3c(cc2Br)OCO3)C1(C)C (stereo unspecified),-12.3,-9.45%,3,-34.2,-7.05%,-3.95%
CC(C)(C)[Si](C)(C)OC1CCOC1(O)c1ccccn1 (stereo unspecified),5.75,0.65%,29.6,37.1,35.8%,-8.2%
CN=C(N)N/N=C(\c1ccccc1)c1ccc(Cl)cc1,43.4,11.6%,43.1,3.55,34.6%,72.9% (active)
COC1(OC)CCC2C1C1CCC(OC)(OC)C21 (stereo unspecified),1.7,-3.35%,11.3,8.75,3.4%,-17.4%
CCC(C#N)(C(=O)OC)/C(C)=C/C(C)C (stereo unspecified),7.95,-13.2%,-3.45,-7.25,-26.9%,-25.1%

Compound,growth inhibition [1] [%],growth inhibition [2],growth inhibition [3] [%],growth inhibition [4] [%],growth inhibition [5],growth inhibition [6]
COc1ccc(C(NCCn2cnc3c2c(=O)n(C)c(=O)n3C)c2ccccc2)cc1 (stereo unspecified),19.4,4.05%,11.2,-33.6,-4.5%,18.8%
CC(C)CC(NC(=O)CN)C(=O)O (stereo unspecified),-1.85,2.4%,-1.1,-7.2,-6%,-0.85%
Clc1ccc(/C=N/N2CCN(/N=C/c3ccc(Cl)cc3)CC2)cc1,-3.1,-10.3%,-0.2,-5.35,13.2%,-15%
COc1ccc(C2=C(c3ccccc3)C(C)(C)Oc3ccc4ccccc4c32)cc1,-44.8,-0.05%,-5.9,14.2,-2.8%,-7.3%
Cc1cc(=O)[nH]c(Nc2nc3ccccc3[nH]2)n1,1.1,-0.75%,6.7,20.8,-1.4%,5.9%
COc1cc(OC(=O)/C=C2/CCC(=O)O2)c2c(c1)OC1OC(=O)CC21 (stereo unspecified),13.6,-4.95%,13.8,-3.4,-1.9%,15.8%
CC1CCC/C1=C(/I)C(=O)c1ccccc1 (stereo unspecified),2.25,-6.75%,24.6,7.85,-2.15%,-59.6%
O=NNc1ccc(-c2ccc(NN=O)cc2)cc1,19.4,0.75%,10.8,10.2,-10.1%,8.95%
CCN(CC)CCCC(C)NC(=O)c1ccc2c(c1)C(=O)c1ccccc1C2=O (stereo unspecified),6,19.1%,16.9,36.4,-17.7%,-33.9%
COC(=O)C(C)S(=O)(=O)O (stereo unspecified),-12.2,-2.5%,9.35,-80.5,2.9%,0.3%
CC1=NC(=O)C(C)(c2ccccc2)N1CCc1ccccc1 (stereo unspecified),-0.05,8.4%,-8.75,-16.9,-10.6%,-28.6%
COc1ccc(C#CC(=O)O)c(OC)c1,-3.15,-2.1%,22.9,-30.6,-5.45%,-9%
CN(C)c1ccc(/C=N/N(Cc2ccccc2)c2ccccc2)cc1,-14.4,-29.1%,3.2,-11.6,11.3%,10.2%
COCCN1CCC(CO)C1 (stereo unspecified),4.85,11.5%,20.1,2.05,11.9%,10.5%
Cc1ccc(C)c(NC(=O)NC(C)C)c1,-0.6,0.5%,5.45,-25.6,-5.3%,-0.35%
O=C(NC1(C(=O)Oc2ccc([N+](=O)[O-])cc2)CCCC1)OCc1ccccc1,7.25,20.2%,26.1,8.85,-1.7%,28.9%
CN(C)CCCNC(=O)N/N=C/c1ccc(O)cc1,-10.2,-25.1%,7,17.8,1.65%,-25.2%
CC(CC(=O)O)(CC(=O)O)c1ccccc1,19.6,-35.5%,-11.2,-7.3,-7.05%,-35.1%
CC(NC(=O)C(N)CC(=O)O)C(=O)OC12CC3CC(CC(C3)C1)C2 (stereo unspecified),-55.5,-62.4%,-22.6,-0.95,12.7%,-10.8%
O=C1c2ccccc2CCC12OC2c1ccccn1 (stereo unspecified),67.8,78.5% (active),55,-6,89.9% (active),84.2% (active)
